Hit rate of the full screen: of about 96,000 compounds, about 20,000 (21%) were called active. Not all results are given here. Values without a mark were called inactive.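 How the source made its calls: active means CYP2C19 inhibition above a set limit at 5 µM in the primary screen (cut at about 50% in these data); inactive means the rest.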
These compounds were tested against Cytochrome P450 2C19 (Homo sapiens) (UniProt P33261) (assay: blockers of cytochrome P450 2C19 activity – biochemical, luminescence, ADME assay, primary screen (AID 778;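 further: plate controls were negative control wells for no effect and 2.5 mM tranylcypromine positive control for full effect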)). Conditions: CYP2C19 Supersomes, luciferin-H EGE luminescence, 30 min; at 5 µM; active compounds read high.
Sequence of Cytochrome P450 2C19 (Homo sapiens) (P33261 whole entry, looked up): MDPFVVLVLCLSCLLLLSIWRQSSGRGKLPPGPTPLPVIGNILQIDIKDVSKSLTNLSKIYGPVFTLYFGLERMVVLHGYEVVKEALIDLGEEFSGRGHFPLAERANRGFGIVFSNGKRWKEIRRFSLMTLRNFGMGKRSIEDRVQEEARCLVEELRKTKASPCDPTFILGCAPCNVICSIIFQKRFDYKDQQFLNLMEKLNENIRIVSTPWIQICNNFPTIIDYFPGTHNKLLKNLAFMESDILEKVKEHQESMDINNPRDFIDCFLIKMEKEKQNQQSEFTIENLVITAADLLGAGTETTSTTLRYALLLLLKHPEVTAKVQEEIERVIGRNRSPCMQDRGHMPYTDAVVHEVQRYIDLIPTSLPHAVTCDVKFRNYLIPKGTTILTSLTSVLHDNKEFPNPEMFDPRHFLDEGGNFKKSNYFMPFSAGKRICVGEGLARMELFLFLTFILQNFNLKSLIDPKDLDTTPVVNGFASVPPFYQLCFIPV
For CC1CCCCN1S(=O)(=O)c1ccc(C(=O)Nc2nnc(-c3cccs3)o2)cc1 (stereo not given), the inhibition was 10.3%. For Cc1nnc(SCC(=O)NCCOc2ccc(Cl)cc2)n1-c1ccccc1, the inhibition was 95.6% (active). Clc1ccc2c(c1)C1=C(C(c3ccncc3)O2)C(c2ccc(Br)cc2)n2ncnc2N1 (stereo not given) was tested, and the inhibition was 86.1% (active). Work on CCOC(=O)Cc1csc(NC(=O)CN(C)S(=O)(=O)c2ccc3c(c2)CCC(=O)N3)n1 yielded an inhibition of -17.1%. Compound C=CCn1c(SCC(=O)c2ccc(Br)cc2)nnc1C(C)NC(=O)Cc1ccc(OC)cc1 (stereo not given) has an inhibition of 11.6%. For Cc1cc(C(F)(F)F)n2ncc(-c3ccccc3)c2n1, the inhibition was 21.2%. Compound COc1ccc(OCC(=O)OCC(=O)Nc2ccc(S(=O)(=O)N3CCCCC3)cc2)cc1 has an inhibition of 21.1%. For CCCCOc1ccc(C(=O)NCc2ccncc2)cc1, the inhibition was 76.1% (active). CCOc1ccc(S(=O)(=O)Nc2nc3cc(OC)ccc3s2)cc1 was tested, and the inhibition was 16.3%. Work on Cc1nnc(SCC(=O)N2CCc3ccccc32)n1-c1ccccc1 yielded an inhibition of 3.9%. CCOC(=O)c1sc(NC(=O)CCN2CCOCC2)c(C(=O)OCC)c1C was tested, and the inhibition was 35.2%. With COc1ccc(CCNC(=O)c2cc3sccc3n2C)cc1OC the inhibition was 50.9% (active). Work on O=C(NCc1ccc2c(c1)OCO2)c1ccc2c(c1)C(=O)N(CC1CCCO1)C2=O (stereo not given) yielded an inhibition of -1.9%. COc1cc(OC)c(C(=O)NC2CCCCCC2)cc1OC showed an inhibition of 43.7%. COc1ccc(C)cc1NC(=O)CCS(=O)(=O)c1cccc2nonc12 was tested, and the inhibition was 82.1% (active). Work on CCCNC(=O)c1ccccc1NC(=O)CSCc1ccc(OC)cc1 yielded an inhibition of 45.7%. For CC(C)(C)NC(=O)CN(Cc1cccs1)C(=O)CNS(=O)(=O)c1ccccc1, the inhibition was 4.4%. Cc1ccc(C(C(=O)NC2CCCC2)N(Cc2ccco2)C(=O)CCC(=O)Nc2ccccn2)cc1 (stereo not given) was tested, and the inhibition was 10.6%. For CC(C)CCOc1ccc(C(=O)C[N+]2(C)CCOCC2)cc1, the inhibition was 12%. COc1ccc(CCNC(=O)CSc2nnc(-c3cccc(F)c3)o2)cc1OC was tested, and the inhibition was 95.8% (active). CC(C)c1nc(-c2ccccn2)no1 gave an inhibition of -3.1%. Work on CC(=O)c1cc(C#N)c(SCC(=O)C(C)(C)C)nc1C yielded an inhibition of 34.4%. In the case of CC(=O)N1CCCc2cc(S(=O)(=O)CCC(=O)N3CCN(c4ccccc4)CC3)ccc21, the inhibition was 29.1%. CCOC(=O)c1cnc(SCc2nc(N)nc(Nc3ccc(OC)cc3)n2)nc1N showed an inhibition of 21.6%. CCOc1ccc2nc(NCCNS(=O)(=O)c3ccccc3)c(C#N)cc2c1 gave an inhibition of 24.6%. c1csc(CN2CCN(Cc3cccs3)C2c2cccs2)c1 was tested, and the inhibition was 16.8%. Work on CCCn1c(=O)c2ccccc2n2c(SCC(=O)/C(C#N)=C(\C)N)nnc12 yielded an inhibition of 4.2%. Cc1ccc(S(=O)(=O)NCCN2CCOCC2)cc1C was tested, and the inhibition was 24.8%. In the case of CC(C)CCNC(=O)C1CCCN(S(=O)(=O)c2ccc(F)cc2)C1 (stereo not given), the inhibition was 7.6%. O=C(Cc1ccc(-n2c(=O)c3sccc3n(Cc3ccc(F)cc3)c2=O)cc1)NCc1ccco1 gave an inhibition of 49.5%. Work on COc1ccc(C(=O)Cc2cnn(-c3ccccc3)c2)c(O)c1 yielded an inhibition of 24.9%. CCC1CCCCN1CCCNC(=O)C1CCC(Cn2c(=O)[nH]c3ccccc3c2=O)CC1 (stereo not given) gave an inhibition of 6%. Work on O=C(c1ccc2c(c1)N(Cc1ccc(F)cc1)C(=O)CS2)N1CCOCC1 yielded an inhibition of 23.9%. Work on Cc1ccc(NC(=S)NC(NC(=O)Cc2cccc3ccccc23)C(Cl)(Cl)Cl)cc1 (stereo not given) yielded an inhibition of 49.5%. In the case of C=CCNc1nnc(C)c2ccccc12, the inhibition was -10.2%. In the case of NC(=O)c1c(NC(=O)CSc2nnc(-c3ccco3)n2N)sc2c1CCCC2, the inhibition was 33.7%. With Cc1onc(-c2ccccc2Cl)c1C(=O)NCCn1ccc2ccccc21 the inhibition was 83.5% (active). With Cc1[nH]c(=O)c(C(=O)/C=C/c2ccccc2)c2c1CCCC2 the inhibition was 80.5% (active). For COc1ccc(-c2nc(CCNC(=O)c3ccc(Br)o3)cs2)cc1, the inhibition was 58.8% (active). CCN(CC(=O)NC1CCS(=O)(=O)C1)c1nc(-c2cccnc2)nc2ccccc12 (stereo not given) gave an inhibition of 4.6%. For O=C(CCS(=O)(=O)c1ccccc1)Nc1nc2c(s1)CCCC2, the inhibition was 73.9% (active). Work on O=C(O)C1OC(C(=O)O)C2C1C(F)(F)C2(F)F (stereo not given) yielded an inhibition of -0.7%. CCOC(=O)N1CCC(N(CCOC)C(=O)Nc2ccc(C)c(C)c2)CC1 was tested, and the inhibition was 8.4%. With CCN(CCCNC(=O)C1CCN(S(=O)(=O)c2cnc[nH]2)CC1)c1ccccc1 the inhibition was 70.9% (active). CN(Cc1nc2ccccc2c(=O)[nH]1)Cc1cc(=O)oc2ccc3ccccc3c12 gave an inhibition of 2.9%. In the case of CCCS(=O)(=O)C(=C1Nc2ccccc2N1)S(=O)(=O)CCC, the inhibition was 8.6%. Compound COCc1cc(C(C)=O)ccc1OC has an inhibition of 6.2%. Cc1cc(C)n(C(=O)c2ccc(C)c(S(=O)(=O)N3CCOCC3)c2)n1 was tested, and the inhibition was 68.7% (active). N#Cc1c2c(c(N3CCN(CCO)CC3)n3c1nc1ccccc13)CCCC2 gave an inhibition of 34.5%. With O=C(/C=C/c1ccco1)Nc1cccc(-c2nc3ccccc3[nH]2)c1 the inhibition was 47.9%. Cc1cccc(Nc2ccccc2C(=O)NCc2ccco2)c1C was tested, and the inhibition was 22.7%. Compound CC(C)(C)NC(=O)Cn1cnc([N+](=O)[O-])n1 has an inhibition of 6.1%. With COC(=O)c1cc(NC(=O)C2C3C=CC(C3)C2C(=O)O)cc(C(=O)OC)c1 (stereo not given) the inhibition was 2.5%. With Cc1ccc(SC(=O)COc2ccc(C)c(C)c2)cc1 the inhibition was 1.6%. For COc1ccccc1N1CCN(C(=O)CN(Cc2ccc(Cl)cc2)S(C)(=O)=O)CC1, the inhibition was 34%. Work on CC(=O)N1CSCC1C(=O)O (stereo not given) yielded an inhibition of 2.2%. O=C(CCc1ccc(S(=O)(=O)N2CCOCC2)cc1)Nc1ccc2ccccc2c1 was tested, and the inhibition was 62.6% (active). O=C(COc1ccc2c(C(F)(F)F)cc(=O)oc2c1)Nc1ccc2c(c1)OCCO2 showed an inhibition of -8.9%. C=CCn1c(SCc2cc(C(=O)OC)c(C)o2)nnc1-c1ccncc1 was tested, and the inhibition was 92.1% (active). C=CCc1cccc2cc(C(=O)N3CCN(C(=O)OCC)CC3)c(=O)oc12 was tested, and the inhibition was -8%. O=C1c2ccccc2C(=O)N1CCCc1nc(-c2ccccc2)no1 was tested, and the inhibition was 9.5%. For Cc1cc(=O)[nH]c(SCc2cc(Cl)ccc2OC(F)F)n1, the inhibition was 29%. Cn1cccc1C(=O)Nc1nccs1 showed an inhibition of 8.5%. O=C(CCN1C(=O)c2ccncc2C1=O)Nc1ccc2c(c1)OCCO2 gave an inhibition of 2.4%. With COC(=O)/C(=C\Nc1ccccc1)NC(=O)c1ccc(Cl)cc1Cl the inhibition was 49%. In the case of Cc1oc(-c2cccc(Cl)c2)[n+]([O-])c1C, the inhibition was -4.8%. With CCN(Cc1cc2cc(C)ccc2[nH]c1=O)S(=O)(=O)c1ccccc1 the inhibition was 31.8%. Cc1ccc(C2CC(c3cccc(Br)c3)n3nc(N)nc3N2)cc1 (stereo not given) was tested, and the inhibition was 21.7%. In the case of COc1ccc(C2CC(c3ccc(C)cc3)Nc3ncnn32)cc1 (stereo not given), the inhibition was 88.4% (active). With Cc1ccc(C(=O)c2c(NC(=O)c3ccncc3)sc3c2CCCC3)cc1 the inhibition was 28.7%. In the case of CCc1ccc(CNC(=O)C2CCCN(c3nc4ccccc4o3)C2)cc1 (stereo not given), the inhibition was 65.8% (active). In the case of N#C/C(=C(/O)Cc1cccc2ccccc12)c1nc2ccccc2s1, the inhibition was -0.2%. For CCOC(=O)N1CCN(S(=O)(=O)c2cc3c(cc2C)NC(=O)CO3)CC1, the inhibition was 12.1%. In the case of CC(=O)Nc1ccc(S(=O)(=O)N2CCCC2C(=O)O)cc1 (stereo not given), the inhibition was -6.9%. Work on Cc1ccc(NC(=O)c2nc[nH]c2C(=O)N2CCCCC2)c(C(=O)c2ccccc2)c1 yielded an inhibition of 20.4%. For O=C(Nc1ccc(Br)cc1)C1CCC(=O)N1Cc1ccccc1Cl (stereo not given), the inhibition was 96.4% (active). For CCOc1c(N2CCCCC2)c(=O)c1=O, the inhibition was -3.9%. With O=C(CSc1nc2c(cnn2-c2ccc(F)cc2)c(=O)[nH]1)N1CCCCCC1 the inhibition was 2.3%. O=C(NC(=O)c1ccc(Cl)c(Cl)c1)OC1CCS(=O)(=O)C1 (stereo not given) gave an inhibition of -14.2%. O=C(NCc1ccccc1)[C@@H]1CSC2c3ccccc3C(=O)N21 (stereo not given in full) was tested, and the inhibition was 81.2% (active). With CC1CSc2nnc(CCc3ccccc3)n21 (stereo not given) the inhibition was 2.1%. Work on Cc1cc(-c2ccccc2)nc(N2CCC(C(=O)NC34CC5CC(CC(C5)C3)C4)CC2)n1 yielded an inhibition of 8.2%. With c1ccc2c(NCC3CCCO3)nc(-c3ccncc3)nc2c1 (stereo not given) the inhibition was 94.5% (active). c1cnn(-c2cc(N3CCOCC3)ncn2)c1 gave an inhibition of 5.4%. In the case of Cc1ccc(C(=O)NC2CC(C)(C)NC(C)(C)C2)c(C)c1, the inhibition was -14.1%. For CCOc1ccc(-c2nnc(-c3ccco3)o2)cc1, the inhibition was 19%. Cc1ccc(C(c2nnnn2CS(=O)(=O)c2ccc(C)cc2)N2CCC(C(N)=O)CC2)cc1 (stereo not given) gave an inhibition of 0.4%. Compound COc1ccc2c(c1OC)C(=O)OC2Nc1nc(-c2ccccc2)cs1 (stereo not given) has an inhibition of 12%. For O=S(=O)(NCc1ccccn1)c1ccc(Br)s1, the inhibition was 61.6% (active). In the case of CCCn1c(C(Cc2ccccc2)NC(=O)COC)nc2ccccc21 (stereo not given), the inhibition was 90.2% (active). In the case of Cc1ccccc1C(OCC(O)CN1CCCCC1CCO)c1ccccc1 (stereo not given), the inhibition was 18%. Compound CS(=O)(=O)N(CC(=O)N1CCN(c2ccc(F)cc2)CC1)C1CCCCC1 has an inhibition of 6.9%. COc1ccc(C(=O)Nc2ccc(CN3CCOCC3)cc2)cc1 showed an inhibition of 16.2%. O=C(O)c1ccccc1-c1ccccc1C(=O)Nc1cccc2ccccc12 was tested, and the inhibition was 0.9%. With Nc1nonc1-c1nc2ccccc2n1CCC(=O)O the inhibition was -2.5%.

Source: PubChem BioAssay AID778 (Sanford-Burnham Center for Chemical Genomics, 2007)
